Measurements published in PubChem BioAssay (Tox21).
Unmarked numbers belong to inactive results. Results filed as inconclusive are left out. Entries that show only a call come without a potency. Calls of active or inactive are those of the source. Unless noted, the call rests on the fitted dose curve; in most records, active means well fitted curve in the direction sought with a large enough effect in the repeat runs; inconclusive means weak or mixed curves; inactive means no such curve, though single readings can be large; an effect the other way counts as inactive or inconclusive.

How the values were obtained:
[1] = qHTS assay to identify small molecule agonists of the estrogen receptor alpha (ER-alpha) signaling pathway in the presence of an antagonist - cell viability counter screen (AID 1259386); further: series mostly up to about 92 µM; nearly all actives have a fitted effect of over 30% in size
How it was run: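 Compounds tested at 15 concentrations for 22 h at 37C alongside 10.0nM (final) ICI-182,780 antagonist, in VM7Luc4E2 cells grown in phenol red-free, charcoal-stripped medium. Viability read by CellTiter-Fluor fluorescence after 1 h reagent incubation.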

[2] = target: Progesterone receptor (Homo sapiens) (UniProt P06401); assay: qHTS assay to identify small molecule agonists of the progesterone receptor (PR) signaling pathway (AID 1346784; calls by dose curve; further: nearly all actives have a fitted effect of over 30% in size)
Progesterone receptor (Homo sapiens), sequence (P06401 whole entry, looked up): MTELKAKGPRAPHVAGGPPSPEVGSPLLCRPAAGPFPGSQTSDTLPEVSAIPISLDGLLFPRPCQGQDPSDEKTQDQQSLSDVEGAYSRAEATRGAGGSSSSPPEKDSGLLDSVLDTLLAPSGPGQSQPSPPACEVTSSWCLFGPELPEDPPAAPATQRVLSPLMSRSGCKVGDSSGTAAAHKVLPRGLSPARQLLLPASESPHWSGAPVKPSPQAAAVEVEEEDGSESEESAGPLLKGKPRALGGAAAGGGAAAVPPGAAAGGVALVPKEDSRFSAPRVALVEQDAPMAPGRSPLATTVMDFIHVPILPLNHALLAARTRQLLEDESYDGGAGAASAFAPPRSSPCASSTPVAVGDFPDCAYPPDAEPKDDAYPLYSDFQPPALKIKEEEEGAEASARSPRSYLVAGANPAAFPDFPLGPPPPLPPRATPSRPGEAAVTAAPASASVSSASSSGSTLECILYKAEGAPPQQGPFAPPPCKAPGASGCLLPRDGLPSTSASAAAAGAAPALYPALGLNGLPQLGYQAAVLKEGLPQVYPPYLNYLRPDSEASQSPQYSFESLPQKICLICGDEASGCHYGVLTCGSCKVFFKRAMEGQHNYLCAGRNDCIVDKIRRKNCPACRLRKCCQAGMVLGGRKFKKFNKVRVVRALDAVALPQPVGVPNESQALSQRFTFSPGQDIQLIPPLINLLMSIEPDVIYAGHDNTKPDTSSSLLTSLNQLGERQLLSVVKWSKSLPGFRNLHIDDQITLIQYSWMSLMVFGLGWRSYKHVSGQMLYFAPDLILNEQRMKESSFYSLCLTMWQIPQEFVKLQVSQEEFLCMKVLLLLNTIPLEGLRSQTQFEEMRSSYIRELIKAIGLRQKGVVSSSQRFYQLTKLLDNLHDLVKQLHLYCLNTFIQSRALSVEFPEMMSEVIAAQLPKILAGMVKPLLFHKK
How it was run: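 PR-UAS-bla HEK 293T cells carrying a UAS-driven beta-lactamase reporter were seeded in medium with 2% charcoal-stripped FBS, preincubated 6 hr at 37C, then exposed to compounds in DMSO for 16 hr; agonism was read by LiveBLAzer B/G FRET fluorescence.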

[3] = target: Progesterone receptor (Homo sapiens) (UniProt P06401); assay: qHTS assay to identify small molecule antagonists of the progesterone receptor (PR) signaling pathway (AID 1346795; active means well fitted inhibition curve with a large enough effect in the signal ratio in the repeat runs, not every such curve was filed as active; the % refers to the signal ratio)
How it was run: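 PR-UAS-bla HEK293T cells carrying a UAS-driven beta-lactamase reporter were plated in medium with 2% charcoal-stripped FBS and rested 6 hr at 37C. Compounds were added with 1 nM R5020 (final) for 16 hr, then FRET substrate loaded 2 hr at room temperature.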

[4] = qHTS assay to identify small molecule agonists of the progesterone receptor (PR) signaling pathway - cell viability counter screen (AID 1346799; calls by dose curve; further: nearly all actives have a fitted effect of over 45% in size)
How it was run: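 PR-UAS-bla HEK293T cells, 3,000 per well in medium with 2% charcoal-stripped FBS, were preincubated 6 hr at 37C, then exposed to compounds for 16 hr; viability was read as CellTiter-Glo luminescence after 30 min at room temperature.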

[5] = qHTS assay to identify small molecule antagonists of the TGF-beta/Smad signaling pathway - cell viability counter screen (AID 1346824); further: nearly all actives have a fitted effect of over 50% in size
How it was run: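 Cytotoxicity counter-screen run in the same wells as the beta-lactamase Smad reporter read: CellTiter-Glo luminescence after 30 min at room temperature. HEK 293T SBE-bla cells had 5 hr compound exposure at 37 C with TGF-beta1 (0.25 ng/mL stock).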

[6] = qHTS assay to identify small molecule agonists of the TGF-beta/Smad signaling pathway - cell viability counter screen (AID 1346829); further: top concentration of the series differs between compounds; nearly all actives have a fitted effect of over 45% in size
How it was run: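 CellTiter-Glo luminescence readout; SBE-bla HEK 293T cells, overnight plating, compound 5 hr at 37 C/5% CO2, then bla substrate 2 hr RT, then CellTiter-Glo 30 min RT.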

[7] = qHTS assay to identify small molecule agonists of the TGF-beta/Smad signaling pathway (AID 1346859; active means well fitted activation curve with a large enough effect in the signal ratio in the repeat runs, not every such curve was filed as active; the % refers to the signal ratio; further: series mostly up to about 77 µM)
How it was run: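 HEK 293T cells stably carrying a beta-lactamase reporter driven by the Smad binding element were seeded overnight, exposed to DMSO-dissolved compounds for 5 hr at 37 C, 5% CO2, then loaded with FRET substrate for 2 hr at room temperature.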

[8] = target: Thyrotropin-releasing hormone receptor (Homo sapiens) (UniProt P34981); assay: qHTS assay to identify small molecule antagonists of the thyrotropin-releasing hormone receptor (TRHR) signaling pathway (AID 1346877; active means well fitted inhibition curve with a large enough effect in the repeat runs, not every such curve was filed as active; further: series mostly up to about 51 µM)
Thyrotropin-releasing hormone receptor (Homo sapiens), sequence (P34981 whole entry, looked up): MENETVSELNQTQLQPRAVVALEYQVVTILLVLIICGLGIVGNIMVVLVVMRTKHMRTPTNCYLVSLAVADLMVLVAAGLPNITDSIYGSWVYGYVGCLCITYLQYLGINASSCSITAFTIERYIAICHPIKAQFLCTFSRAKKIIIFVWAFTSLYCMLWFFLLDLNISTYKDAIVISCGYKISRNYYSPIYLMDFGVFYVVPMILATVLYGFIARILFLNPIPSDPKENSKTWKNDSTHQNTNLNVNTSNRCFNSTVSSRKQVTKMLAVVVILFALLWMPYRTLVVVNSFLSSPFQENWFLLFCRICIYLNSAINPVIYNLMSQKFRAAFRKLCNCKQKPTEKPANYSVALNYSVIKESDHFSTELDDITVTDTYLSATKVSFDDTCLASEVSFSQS
How it was run: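 Antagonist mode: after a 5 min room-temperature compound exposure, cells were stimulated with 1 nM (final) TRH. Dye-loaded TRHR-HEK293 cells were used, and calcium-dependent fluorescence was followed for 3 min, with 15-point titrations run in triplicate.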

[9] = Human pregnane X receptor (PXR) small molecule agonists, qHTS cell viability counter screen (AID 1346977); further: nearly all actives have a fitted effect of over 50% in size
How it was run: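 PXR-Luc HepG2 cells in medium with 5% charcoal-stripped FBS were pre-incubated 5hr, then exposed to compounds for 24hr at 37C. Viability was read in the same wells by CellTiter-Fluor fluorescence, reagent added after 23hr with a 1hr incubation.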

[10] = Caspase-3/7 induction in HepG2 cells by small molecules, qHTS assay (AID 1346978); further: nearly all actives have a fitted effect of over 15% in size
How it was run: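 Caspase-3/7 induction was measured by Caspase-Glo 3/7 luminescence (30 min, room temperature) after a 17 hr compound exposure of wild-type HepG2 cells seeded at 2,000 per well and pre-incubated 5 hr.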

[11] = Caspase-3/7 induction in CHO-K1 cells by small molecules, qHTS cell viability counter screen (AID 1346979); further: nearly all actives have a fitted effect of over 35% in size
How it was run: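 Wild-type CHO-K1 cells were seeded at 1,500 per well, rested 5hr at 37 C, then exposed to compounds in DMSO. After 16hr, CellTiter-Fluor reagent was added and fluorescence read 1hr later as the viability measure.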

[12] = Caspase-3/7 induction in CHO-K1 cells by small molecules, qHTS assay (AID 1346980); further: nearly all actives have a fitted effect of over 15% in size
How it was run: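 Luminescent Caspase-Glo 3/7 read (30min, room temperature) quantified apoptosis induction. Cells were wild-type CHO-K1, treated with compound for 17hr at 37 C and 5% CO2.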

[13] = Caspase-3/7 induction in HepG2 cells by small molecules, qHTS cell viability counter screen (AID 1346981); further: series mostly up to about 92 µM; nearly all actives have a fitted effect of over 30% in size
How it was run: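 CellTiter-Fluor fluorescence measured viability in the same wells used for Caspase-Glo 3/7. HepG2 (wild type) at 2,000 cells/well were pre-incubated 5 hr, dosed, and given reagent at 16 hr, with 1 hr further at 37C.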

[14] = target: Nuclear receptor subfamily 1 group I member 2 (Homo sapiens) (UniProt O75469); assay: Human pregnane X receptor (PXR) small molecule agonists, qHTS assay (AID 1346982); further: nearly all actives have a fitted effect of over 35% in size; further: potency means the concentration at half of the fitted maximal effect
Nuclear receptor subfamily 1 group I member 2 (Homo sapiens), sequence (O75469 whole entry, looked up): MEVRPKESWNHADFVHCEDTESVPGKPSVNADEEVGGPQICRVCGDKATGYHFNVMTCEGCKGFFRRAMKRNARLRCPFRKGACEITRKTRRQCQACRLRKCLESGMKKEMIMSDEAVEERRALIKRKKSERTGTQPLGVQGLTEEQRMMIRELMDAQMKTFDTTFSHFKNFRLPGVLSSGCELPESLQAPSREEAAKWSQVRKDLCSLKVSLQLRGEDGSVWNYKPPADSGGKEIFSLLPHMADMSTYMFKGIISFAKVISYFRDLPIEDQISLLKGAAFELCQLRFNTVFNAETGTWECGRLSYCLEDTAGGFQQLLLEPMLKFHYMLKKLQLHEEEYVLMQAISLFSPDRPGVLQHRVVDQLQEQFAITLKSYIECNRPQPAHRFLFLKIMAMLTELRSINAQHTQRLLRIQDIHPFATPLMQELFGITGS
How it was run: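 Agonist mode: luminescence from ONE-Glo after 24 h compound exposure at 37C in HepG2 cells carrying hPXR-responsive CYP3A4 luciferase, plated in charcoal-stripped serum medium 5 h beforehand.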

[15] = target: Acetylcholinesterase (Homo sapiens) (UniProt P22303); assay: Acetylcholinesterase (AChE) small molecule antagonists: colormetric cell-based qHTS assay (AID 1347395; calls by dose curve; further: nearly all actives have a fitted effect of over 30% in size; further: potency means the concentration at half of the fitted maximal effect)
Acetylcholinesterase (Homo sapiens), sequence (P22303 whole entry, looked up): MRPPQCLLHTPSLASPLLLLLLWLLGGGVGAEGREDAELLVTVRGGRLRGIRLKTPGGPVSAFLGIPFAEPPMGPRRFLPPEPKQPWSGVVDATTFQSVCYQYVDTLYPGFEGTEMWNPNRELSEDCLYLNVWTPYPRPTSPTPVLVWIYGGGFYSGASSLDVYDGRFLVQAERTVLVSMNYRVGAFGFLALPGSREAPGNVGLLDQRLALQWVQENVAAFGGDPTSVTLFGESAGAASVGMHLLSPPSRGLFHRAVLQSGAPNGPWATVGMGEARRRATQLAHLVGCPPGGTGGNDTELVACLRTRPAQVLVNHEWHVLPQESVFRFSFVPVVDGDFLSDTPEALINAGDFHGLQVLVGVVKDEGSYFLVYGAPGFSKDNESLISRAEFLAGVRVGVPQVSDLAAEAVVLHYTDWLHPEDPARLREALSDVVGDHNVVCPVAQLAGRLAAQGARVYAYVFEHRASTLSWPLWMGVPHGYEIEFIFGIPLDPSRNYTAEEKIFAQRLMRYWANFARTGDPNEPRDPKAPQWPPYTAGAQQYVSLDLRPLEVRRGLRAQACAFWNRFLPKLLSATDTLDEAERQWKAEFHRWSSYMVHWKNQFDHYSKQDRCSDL
How it was run: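 SH-SY5Y cells, plated overnight at 37 C, were exposed to compounds for 30 min at 37 C and 5% CO2. Acetylthiocholine plus DTNB was then added, and thiocholine from endogenous AChE was quantified colorimetrically after 90 min at 37 C.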

[16] = target: Thyrotropin-releasing hormone receptor (Homo sapiens) (UniProt P34981); assay: qHTS assay to identify small molecule agonists of the thyrotropin-releasing hormone receptor (TRHR) signaling pathway (AID 1346891; calls by dose curve; further: series mostly up to about 58 µM)
How it was run: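 TRHR-expressing HEK293 cells were plated 18 h at 37 °C/5% CO2, loaded with calcium dye 2 h at 37 °C, then given compound in DMSO; fluorescence was read kinetically for 3 min at 1 s intervals.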

[17] = target: Nuclear receptor subfamily 1 group I member 2 (Rattus norvegicus) (UniProt Q9R1A7); assay: Rat pregnane X receptor (rPXR) activation by small molecules, qHTS assay (AID 1346983); conditions: rPXR luciferase reporter cells, One-Glo luminescence, 24 h; hits give high values; further: nearly all actives have a fitted effect of over 20% in size
Nuclear receptor subfamily 1 group I member 2 (Rattus norvegicus), sequence (Q9R1A7 whole entry, looked up): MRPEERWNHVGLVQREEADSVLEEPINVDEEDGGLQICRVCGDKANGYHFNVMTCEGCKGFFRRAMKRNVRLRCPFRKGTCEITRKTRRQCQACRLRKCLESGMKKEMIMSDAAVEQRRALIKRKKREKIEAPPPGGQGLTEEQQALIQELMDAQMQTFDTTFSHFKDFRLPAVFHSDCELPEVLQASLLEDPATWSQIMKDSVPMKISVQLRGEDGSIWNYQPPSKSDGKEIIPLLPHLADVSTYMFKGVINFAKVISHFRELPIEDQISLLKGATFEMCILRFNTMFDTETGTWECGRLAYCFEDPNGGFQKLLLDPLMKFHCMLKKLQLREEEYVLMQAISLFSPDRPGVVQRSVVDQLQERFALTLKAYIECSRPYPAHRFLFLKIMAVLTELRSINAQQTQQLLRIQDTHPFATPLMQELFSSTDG
How it was run: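 Luminescent readout (One-Glo luciferase, 30 min room temperature) followed 24 hr compound treatment at 37 C of rPXR cells plated 2,000 per well and preincubated 5hr; qHTS format with compounds delivered in DMSO.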

[18] = target: Nuclear receptor subfamily 1 group I member 2 (Homo sapiens) (UniProt O75469); assay: CYP3A4 induction through human pregnane X receptor (PXR) by small molecules, qHTS assay (AID 1346984); further: nearly all actives have a fitted effect of over 40% in size
How it was run: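 Read-out is luminescence after One-Glo addition, following a 3 hr, 37C incubation with Luciferin-IPA CYP3A4 substrate (3uM final). Before that, compounds were on DPX-2 cells (HepG2 co-transfected with PXR element plus CYP3A4-promoter luciferase) for 24 hr at 37C.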

[19] = target: Nuclear receptor subfamily 1 group I member 2 (Homo sapiens) (UniProt O75469); assay: Human pregnane X receptor (PXR) activation by small molecules, qHTS assay (AID 1346985); further: nearly all actives have a fitted effect of over 40% in size
How it was run: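 DPX-2 cells (HepG2 co-transfected with a PXR response element and a CYP3A4-promoter luciferase construct) were seeded at 2,000 per well, rested 5 hr at 37C, then exposed to DMSO-dissolved compounds for 24 hr. Activation was read as luciferase luminescence.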

[20] = qHTS assay to identify small molecule antagonists of the progesterone receptor (PR) signaling pathway - cell viability counter screen (AID 1346798); further: series mostly up to about 92 µM; nearly all actives have a fitted effect of over 50% in size
How it was run: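 PR-UAS-bla HEK293T cells in medium with 2% charcoal-stripped FBS were treated with compounds plus R5020 for 16 hr at 37C. Cell viability was then read by CellTiter-Glo luminescence after 30 min at room temperature in the same wells.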

Structure (SMILES)	Potency [1]	Potency [2]	Potency [3]	Potency [4]	outcome [5]	Potency [6]	outcome [7]	Potency [8]	Potency [9]	outcome [10]	Potency [11]	outcome [12]	Potency [13]	Potency [14]	Potency [15]	outcome [16]	max activation [17] [%]	Potency [18]	Potency [19]	Potency [20]
Cc1ccc2cc(C)ccc2c1	inactive	inactive	inactive	inactive	inactive	inactive	inactive	inactive	inactive	inactive	inactive	inactive	inactive	inactive	inactive					
CCCOc1nn(C(=O)NS(=O)(=O)c2ccccc2C(=O)OC)c(=O)n1C	inactive	inactive	inactive	inactive		inactive			inactive	inactive	inactive	inactive	inactive	inactive	inactive					
ClC(Cl)(Cl)Cl	inactive	inactive	inactive	inactive	inactive	inactive		inactive	inactive	inactive	inactive	inactive		inactive	inactive	inactive	-2.8	inactive	inactive	
C=CCc1cc(OC)c2c(c1)OCO2	inactive	inactive		inactive	inactive	inactive	inactive	inactive	inactive	inactive	inactive	inactive	inactive	36 µM (active)	inactive					
CC(O)CCl (stereo not drawn)	inactive	inactive		inactive	inactive	inactive	inactive		inactive	inactive	inactive	inactive	inactive	inactive	inactive					
O=C(Cl)/C=C/C(=O)Cl	inactive				inactive	inactive	inactive		inactive	inactive	inactive	inactive	inactive	inactive	inactive					inactive
CC[C@H](O)C(C[C@H](C)N(C)C)(c1ccccc1)c1ccccc1	inactive	inactive		inactive	inactive	inactive	inactive			inactive	inactive	inactive	inactive	inactive	inactive					
C[N+]1(C)CCCCC1	inactive		inactive		inactive	inactive	inactive	inactive	inactive	inactive	inactive	inactive		inactive		inactive				inactive
COC(=O)c1ccccc1CS(=O)(=O)NC(=O)Nc1nc(OC)cc(OC)n1	inactive		inactive	inactive	inactive	inactive		inactive	inactive	inactive	inactive			34.4 µM (active)	inactive	inactive				inactive
CCc1cc(OC)c(C[C@H](C)N)cc1OC	inactive	inactive			inactive	inactive		inactive		inactive	inactive	inactive	inactive	inactive						
O=C(O)C(Cl)Br (stereo not drawn)	inactive	inactive		inactive	inactive	inactive		inactive	inactive	inactive	inactive	inactive	inactive	inactive	inactive	inactive				
CC[C@H](N)c1ccccc1	inactive		inactive	inactive	inactive	inactive	inactive		inactive	inactive	inactive	inactive	inactive		inactive					inactive
CON(C)C(=O)Nc1ccc(Br)c(Cl)c1	inactive	inactive		inactive	inactive	inactive	inactive	inactive	inactive	inactive		inactive		27.3 µM (active)	inactive	inactive				
Oc1ccc2c3c1O[C@H]1[C@@H](O)C=C[C@H]4[C@@H](C2)NCC[C@@]341		inactive	inactive		inactive	inactive	inactive		inactive	inactive			inactive							inactive
CNC(=O)O/N=C(/CSC)C(C)(C)C	inactive			inactive	inactive	inactive	inactive	inactive	inactive	inactive	inactive				1.59 µM (active)	inactive				inactive
CC(C)C(C)(N)C#N (stereo not drawn)	inactive	inactive		inactive	inactive	inactive	inactive	inactive	inactive	inactive	inactive	inactive	inactive	inactive	inactive	inactive				
CN1COCN(Cc2cnc(Cl)s2)/C1=N\[N+](=O)[O-]	inactive	inactive		inactive		inactive	inactive	inactive	inactive	inactive	inactive	inactive	inactive	inactive	inactive	inactive				
[P]#[In]	inactive			inactive	inactive	inactive		inactive		inactive	inactive	inactive	inactive	inactive		inactive				inactive
